The source of these data is ChEMBL document CHEMBL4513216, “Probing the Open Global Health Chemical Diversity Library for Multistage-Active Starting Points for Next-Generation Antimalarials” (ACS Infect Dis, 2020).

Structures are written as SMILES. About 2,700 (4%) of roughly 68,000 compounds showed an effect of 50% or more. What follows is part of a selection rich in strong results, with near analogues and random picks from the rest.

This test deals with Plasmodium berghei. Description: Screen against P. berghei liver stage (PbLuc), transformed with Luciferase, at 2uM. The class given is functional, HepG2. Particulars: tested at 2 uM.
Regarding `CCNc1cc2c(nn1)CCN(C(=O)c1ccc3c(c1)OCO3)C2`, the INHIBITION is listed as -17.37%.

With `C=c1ccoc1=C1NN=C(CNCCn2cccn2)O1`, the INHIBITION was determined as 58.49%.

On to `Cc1cc(NS(=O)(=O)c2ccc(Cl)s2)ccc1-n1cccc1C(=O)O`, for which the INHIBITION worked out at 31.15%.

Regarding `Cc1cccc(N2CC[C@@H]3CN(Cc4csc(C)n4)CCO[C@@H]3C2)n1`, the INHIBITION is given as 25.87%.

For `CC(=O)N[C@@H](C)C(=O)NCc1cccnc1Oc1ccccc1F`, the INHIBITION is reported as -66.28%.

On to `COc1ccc2c(C)c(C(=O)NC3CCOCC3)oc2c1`, for which the INHIBITION is listed as -8.3%.

As for `Cc1cccc(CN2CCC3(CCCN(C(=O)N(C)C)C3)C2=O)n1` (configuration not stated), the INHIBITION came to 51.81%.

Regarding `Cc1ccc(-c2cn[nH]c2C2CCCN(c3nccc(N)n3)C2)cc1` (configuration not stated), the INHIBITION is on record as 58%.

As for `CC(CC(=O)Nc1ncn(CC(=O)N2CCCCCC2)n1)C1CC1` (configuration not stated), the INHIBITION is reported as 34.73%.

As to `CCN(Cc1cccc(-c2ccncc2)c1)S(N)(=O)=O`, the INHIBITION is listed as 20.14%.

Regarding `Cc1cncc(C(=O)N2C[C@@H](C(=O)O)[C@H](C(C)C)C2)c1`, the INHIBITION is 44.23%.

As to `O=C(NCc1ccco1)N1CCC(n2ccc(C(F)(F)F)n2)CC1`, the INHIBITION is recorded as -43.09%.

`CCOCC1CCN(C(=O)C(c2ccccc2F)N(C)C)CC1` (configuration not stated): the INHIBITION was determined as -45.44%.

`COc1ccc(CCC(=O)NCCN2CCC(c3cccs3)CC2)cc1`: the INHIBITION is reported as 11.78%.

Turning to `CCN1CC(COC(=O)c2ccc(Br)cc2F)CC1=O` (configuration not stated), the INHIBITION stood at 17.86%.

For the compound `c1cc(-c2noc([C@@H]3CCCN3CC3CC3)n2)cc(N2CCCC2)n1`, the INHIBITION worked out at 74.33%.

As for `O=C(NCC1CCOCC1)c1cc(-c2ccncc2)c2cnccc2n1`, the INHIBITION stood at 10.89%.

On to `CCC1CN(CC(=O)NCCOC)CCO1` (configuration not stated), for which the INHIBITION was 36.09%.

Regarding `O=C(c1ccoc1)N1CCCC2(CCC(=O)N2Cc2ccncc2)C1` (configuration not stated), the INHIBITION came out at 3.56%.

With `COc1ccc(F)cc1C(=O)C1CCCN(Cc2cnc(C)s2)C1` (configuration not stated), the INHIBITION is recorded as 72.49%.

On to `CCOc1ccccc1OC1CCN(C(=O)c2cc[nH]n2)CC1`, for which the INHIBITION was determined as 7.54%.

In the case of `COCC(=O)N1CCN(S(=O)(=O)c2ccccc2)[C@H]2CS(=O)(=O)C[C@H]21`, the INHIBITION is recorded as 15.75%.

Regarding `CCOC(=O)c1ccc(NC(=O)c2c(O)nc3c(c2O)CCCC3)cc1`, the INHIBITION is -23.02%.

`CO[C@@H]1CCN(Cc2nccs2)C[C@@H]1Cc1cccc(C)c1`: the INHIBITION was determined as 10.17%.

`CC[C@@H]1N(CC2CCC2)CCC[C@]12CCC(=O)N2Cc1ccncc1`: the INHIBITION was determined as 12.28%.

In the case of `O=C(CN1C(=O)c2ccccc2C1=O)N1CCOC2(CCOCC2)C1`, the INHIBITION is given as 13.46%.

With `O=C(NCC1CC1)C1CN(C(=O)c2ccncc2)CC12CCOCC2` (configuration not stated), the INHIBITION was -12.21%.

Turning to `COc1ccc(F)cc1S(=O)(=O)N1CCC(OC)CC1`, the INHIBITION is 28.55%.

As to `OCCN1CCN(Cc2coc(-c3ccccc3Cl)n2)CC1`, the INHIBITION was found to be 58.53%.

As to `O=C(NCc1n[nH]c2c1CCCCC2)c1cnn2c1CCCC2`, the INHIBITION is on record as -23.38%.

On to `CN1CCN(C)C2(CCN(Cc3ccsc3)CC2)C1=O`, for which the INHIBITION is 59.5%.

Regarding `Cc1nc(C)n(CC2CCCN(Cc3nnc(-c4ccco4)o3)C2)n1` (configuration not stated), the INHIBITION is 22.51%.

In the case of `Cc1nc(O)cc(CCNC(=O)CN2CCCCCC2)n1`, the INHIBITION worked out at 4.12%.

Consider `Cc1nc(CN2CCc3cc(C(=O)O)c(N(C)C)nc3CC2)cs1`, for which the INHIBITION worked out at 63.04%.

In the case of `O=S(=O)(NCC1OCCc2cn(Cc3ccccn3)nc21)C1CC1` (configuration not stated), the INHIBITION is 50.32%.

As to `CC(=O)N1CCc2[nH]cnc2C12CCN(C(=O)Cc1ccccn1)CC2`, the INHIBITION is given as 39.58%.

Consider `N#CCCN(C(=O)CN1CCCC1c1cccs1)c1ccccc1F` (configuration not stated), for which the INHIBITION is reported as -13.06%.

On to `CN(Cc1nc2ccccc2[nH]1)C(=O)CN(C)c1ccccc1`, for which the INHIBITION came out at -20.08%.

Consider `Cc1noc(C)c1-c1cncc(C2CCCN2Cc2ccncc2)n1` (configuration not stated), for which the INHIBITION is given as 27.8%.

Take `COc1nn(C)c2c1CCCN(C(=O)c1ccc(C)c(F)c1)C2`: the INHIBITION is given as -128.25%.

In the case of `CCCN(C)S(=O)(=O)NC(=O)c1ccc(CC)o1`, the INHIBITION is listed as 13.28%.

With `COCCC(=O)N1CCC(NC(=O)c2cscc2C)CC1`, the INHIBITION was 16.72%.

With `CC(C)N(CCCNC(=O)C1CC(=O)N(C)C1)S(C)(=O)=O` (configuration not stated), the INHIBITION is on record as 2.97%.

As to `O=C(c1ccc(=O)[nH]n1)N1CCCC(O)(CN2CCC(F)(F)CC2)CC1` (configuration not stated), the INHIBITION is recorded as 23.7%.

Regarding `CCNC(c1ccc(C(C)C)cc1)c1cccnc1` (configuration not stated), the INHIBITION came out at 58.05%.

Consider `COCc1nc(C(=O)NS(=O)(=O)c2cc(C)ccc2C)cs1`, for which the INHIBITION was determined as 25.74%.

Regarding `Cc1cc(C)nc(C2CCCN2C(=O)c2cnccn2)n1` (configuration not stated), the INHIBITION worked out at -48.89%.

With `COc1cccc2[nH]cc(CCNC(=O)N3CCCC3CO)c12` (configuration not stated), the INHIBITION is on record as 1.41%.

In the case of `CN(C)S(=O)(=O)N1C[C@H]2CC[C@@H](C1)N(Cc1ccc3nsnc3c1)C2`, the INHIBITION is given as 22.22%.

As for `CCn1cc(Cl)c(C(=O)Nc2ccc3c(c2)C(C)(C)C(=O)N3C)n1`, the INHIBITION is 14.61%.

As to `CCc1nccn1C1CCCN(C(=O)c2ccc3c(c2)OCCO3)C1` (configuration not stated), the INHIBITION is -14.17%.

Regarding `COc1cccc(-c2n[nH]cc2CNC2CCN(C3CC3)CC2)c1`, the INHIBITION was determined as -13.89%.
